# Reference: PubChem BioAssay (NCI)
# The panel holds about 83,000 compounds, 20% with a hit somewhere; the sample as a whole holds those more often.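 Note: values are percent growth. 100 is the growth of untreated cells, values between 100 and 0 indicate rising inhibition; between -100 and 0 indicates cell death.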 A number with no mark means an inactive call. Calls of active or inactive are those of the source. The calls were made as follows: active = growth percent below 10; inactive = the rest.
# Assays:
# Assay in all cases: NCI-60 one-dose screen, 48 h (100 = growth as untreated, 0 = no growth, -100 = all killed)
# SK-MEL-2 melanoma = settings: 10 µM
# EKVX NSCLC = settings: 10 µM
# SN12C renal = settings: 10 µM
# UO-31 renal = settings: 10 µM
# TK-10 renal = settings: 10 µM unless noted
# ACHN renal = settings: 10 µM
# CAKI-1 renal = settings: 10 µM
# A498 renal = settings: 10 µM
# CCRF-CEM leukemia = settings: 10 µM
# MOLT-4 leukemia = settings: 10 µM
Compound,growth (SK-MEL-2 melanoma),growth (EKVX NSCLC),growth (SN12C renal),growth (UO-31 renal),growth (TK-10 renal),growth (ACHN renal),growth (CAKI-1 renal),growth (A498 renal),growth (CCRF-CEM leukemia),growth (MOLT-4 leukemia)
C[N+](C)(C)C(=O)c1ccccc1,98.6%,108%,95.8%,85.9%,102%,107%,99.9%,98%,104%,103%
C[C@]12CC[C@@H]3c4ccc(OCC(=O)O)cc4CC[C@H]3[C@@H]1CCC2=O,105%,117%,102%,86.1%,103%,96.9%,113%,78.1%,116%,86.2%
Cc1cc(N2CCC(N3CCCC3)CC2)nc(/N=C(\N)Nc2ccc(Cl)c(Cl)c2)n1,-71.7% (active),2.57% (active),93.7%,-97.4% (active),-86.3% (active),-27.8% (active),-40.6% (active),45.7%,-11.8% (active),-19.8% (active)
COc1cc2c3c(n(C)c(=O)c2cc1OC)-c1cc2c(cc1C3=O)OCO2,113%,94.2%,87%,32.6%,101%,26.6%,24.3%,75.5%,29.5%,18.3%
O=[N+]([O-])c1ccc(N=Nc2ccccc2)cc1,94.3%,106%,94.3%,65.7%,92.2%,96.2%,92.8%,89.8%,38.7%,79.1%
CC(=O)OCC1CCCO1 (stereo not given),106%,96%,103%,92.2%,94.9%,106%,101%,101%,107%,97.6%
O=c1cc(-c2ccccc2)[nH]c(=S)[nH]1,98.8%,129%,102%,79.2%,95.7%,96.7%,175%,97.6%,90.5%,95.3%
CC(=O)c1c[nH]c2ccccc12,161%,99.2%,99.2%,74.7%,108%,107%,80.1%,103%,102%,104%
FC(F)(F)c1ccc2c(c1)N(CCCN1CCN(C3CC3)CC1)c1ccccc1S2,90.4%,86.8%,47.7%,17.6%,80%,78.1%,17.3%,9.76% (active),26.5%,34%
Cc1cc(C)c(CC(=O)O)c(C)c1,100%,98.3%,113%,94.3%,106%,102%,93.3%,84.4%,103%,98.5%
CCOc1ccc(Br)cc1/C=N\N=C\c1cc(Br)ccc1OCC,109%,107%,102%,88.8%,111%,104%,90.8%,141%,-3.92% (active),102%
O=S(=O)(O)C(Nc1ccccc1)c1ccccc1 (stereo not given),82.2%,104%,97.8%,92.7%,100%,97.6%,93.8%,81.3%,115%,106%
O=C(O)C(c1ccccc1)C(O)c1ccccc1 (stereo not given),99.6%,108%,98.2%,94.4%,108%,96.6%,100%,69.8%,99.8%,87.5%
COC(=O)Nc1nc2ccc(C(=O)c3ccc(F)cc3)cc2[nH]1,-20.1% (active),36.7%,29.8%,1.98% (active),17.3%,33.2%,15.2%,7.59% (active),-46% (active),-27% (active)
CC(C)C(C#N)(C(C)C)C(C)C,98%,96.7%,99.9%,81.5%,96%,108%,95.6%,98.3%,102%,104%
O=C(NN=C1CCCCC1)C(=O)NN=C1CCCCC1,91.2%,109%,106%,95.6%,99%,109%,110%,119%,85.6%,90.9%
CC1CC(O)CC(C)(C)C1 (stereo not given),105%,98.8%,104%,85.6%,102%,107%,98.9%,98.7%,96.4%,100%
CC1SC(N)=NC1=O (stereo not given),111%,96.2%,120%,92.2%,108%,108%,103%,107%,99.3%,122%
CN(C)C(=O)Oc1cccc([N+](C)(C)C)c1,124%,93.1%,97.8%,98.6%,125%,97.9%,89.9%,95.5%,113%,102%
CC1CCC(C(=O)O)N1 (stereo not given),91.5%,107%,92.7%,76.5%,101%,91.6%,92.3%,84%,101%,87.8%
O=C(O)[C@@H]1[C@H]2C[C@H]3c4[nH]c5ccccc5c4CCN3C[C@@H]2CC[C@@H]1O,30.5%,110%,107%,82.8%,104%,100%,105%,130%,103%,139%
Cc1cc(C)c(N)c(S(=O)(=O)O)c1,93.6%,101%,97.7%,76.2%,105%,96.6%,91.3%,142%,86%,113%
CC(C)CCOC(=O)c1ccccc1,106%,110%,102%,92%,101%,111%,97.1%,97.7%,109%,98.7%
O=c1[nH]c(O)c(/C=C2/C=Nc3ccccc32)[nH]1,104%,95%,98.3%,68.7%,99.9%,87%,106%,86%,58.2%,73.7%
Cc1cc(C(O)(c2ccc(Nc3ccccc3)cc2)c2ccc(Nc3ccc(S(=O)(=O)O)cc3)cc2)ccc1N (stereo not given),-33.1% (active),9.86% (active),22.5%,3.47% (active),7.3% (active),-13.2% (active),31.7%,2.33% (active),2.35% (active),8.2% (active)
COc1nc(N)nc2c1ncn2C1OC(CO)CC1O (stereo not given),106%,102%,103%,82.4%,105%,97.4%,104%,114%,58.8%,97.7%
CN(C)c1ccc(CNC(C(=O)c2ccccc2)c2ccccc2)cc1 (stereo not given),74.5%,101%,115%,102%,112%,101%,102%,8.44% (active),90.9%,94.9%
CC(=O)Nc1c(C)cc(C)cc1C,102%,101%,111%,95.5%,104%,107%,91.6%,109%,107%,97.2%
CSC[C@H](NC(=O)COc1cccc2cnccc12)C(=O)NC(Cc1ccccc1)C(O)C(=O)N1CSC[C@H]1C(=O)NC(C)(C)C (stereo not given in full),113%,103%,102%,94.4%,139%,109%,95.5%,95.6%,111%,101%
CCOC(=O)CNN,113%,113%,101%,91.4%,102%,119%,106%,79.6%,97.8%,112%
